Columns and labels:
Experiment in all cases: log2 ratio of Biotin-Ahx-Ub-VS probe labelling (fragment/DMSO); higher = less target engagement (more negative = stronger competition), active = hit call of the paper (q ≤ 0.05, log2 ratio ≤ -1)
Conditions in all cases: compound concentration: 200 uM; treatment time: 3 h
USP19 = target: T1, USP19 (UniProt O94966)
T1 sequence (whole entry): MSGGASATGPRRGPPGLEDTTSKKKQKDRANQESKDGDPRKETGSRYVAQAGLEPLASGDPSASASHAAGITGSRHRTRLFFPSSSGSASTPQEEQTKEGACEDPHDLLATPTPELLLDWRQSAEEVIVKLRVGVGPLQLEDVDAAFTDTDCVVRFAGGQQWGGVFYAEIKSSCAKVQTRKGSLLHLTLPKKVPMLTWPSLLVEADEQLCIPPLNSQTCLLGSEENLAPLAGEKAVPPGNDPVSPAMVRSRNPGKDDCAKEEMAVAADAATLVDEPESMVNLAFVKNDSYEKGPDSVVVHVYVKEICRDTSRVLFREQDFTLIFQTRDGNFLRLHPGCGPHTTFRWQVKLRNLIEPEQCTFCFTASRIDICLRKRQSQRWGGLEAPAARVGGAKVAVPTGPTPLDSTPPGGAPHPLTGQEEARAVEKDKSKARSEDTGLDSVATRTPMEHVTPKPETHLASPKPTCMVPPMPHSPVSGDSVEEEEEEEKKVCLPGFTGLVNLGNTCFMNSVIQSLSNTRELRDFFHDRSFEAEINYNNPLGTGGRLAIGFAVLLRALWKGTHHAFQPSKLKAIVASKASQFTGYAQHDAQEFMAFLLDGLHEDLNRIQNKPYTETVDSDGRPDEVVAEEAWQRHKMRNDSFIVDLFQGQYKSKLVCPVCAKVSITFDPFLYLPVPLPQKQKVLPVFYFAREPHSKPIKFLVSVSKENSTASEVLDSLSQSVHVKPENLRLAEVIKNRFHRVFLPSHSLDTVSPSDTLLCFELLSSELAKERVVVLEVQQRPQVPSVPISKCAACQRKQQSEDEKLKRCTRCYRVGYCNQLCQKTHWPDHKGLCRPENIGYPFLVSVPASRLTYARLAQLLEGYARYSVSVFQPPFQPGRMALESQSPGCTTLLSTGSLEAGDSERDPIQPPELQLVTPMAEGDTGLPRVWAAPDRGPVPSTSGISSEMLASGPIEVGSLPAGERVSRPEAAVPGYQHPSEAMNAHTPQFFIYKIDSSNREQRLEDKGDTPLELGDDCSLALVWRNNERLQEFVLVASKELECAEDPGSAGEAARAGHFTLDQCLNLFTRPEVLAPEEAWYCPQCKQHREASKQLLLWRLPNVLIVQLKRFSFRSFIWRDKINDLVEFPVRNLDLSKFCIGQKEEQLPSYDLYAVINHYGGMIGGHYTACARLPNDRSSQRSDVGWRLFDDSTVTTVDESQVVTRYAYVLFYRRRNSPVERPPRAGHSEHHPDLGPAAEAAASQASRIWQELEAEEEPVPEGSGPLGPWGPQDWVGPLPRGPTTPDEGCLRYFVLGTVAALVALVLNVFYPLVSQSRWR
Outline: (§1)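 Fragment (200 µM) or vehicle was incubated for 3 h with triplicate HEK293T lysate samples of 495 µg, which were then treated with Biotin-Ahx-Ub-VS at 0.5 µM final for 1 h. Labelled DUBs were enriched on NeutrAvidin, digested with LysC and trypsin, and analysed by diaPASEF LC-MS/MS. Values are average log2 fragment/vehicle ratios from an unpaired t-test on global-median-normalised Spectronaut label-free quantities, using proteins with ≥2 unique peptides.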

USP24 = USP24 (UniProt Q9UPU5)
Outline: as §1

USP25 = target: T2, USP25 (UniProt Q9UHP3)
T2 sequence (whole entry): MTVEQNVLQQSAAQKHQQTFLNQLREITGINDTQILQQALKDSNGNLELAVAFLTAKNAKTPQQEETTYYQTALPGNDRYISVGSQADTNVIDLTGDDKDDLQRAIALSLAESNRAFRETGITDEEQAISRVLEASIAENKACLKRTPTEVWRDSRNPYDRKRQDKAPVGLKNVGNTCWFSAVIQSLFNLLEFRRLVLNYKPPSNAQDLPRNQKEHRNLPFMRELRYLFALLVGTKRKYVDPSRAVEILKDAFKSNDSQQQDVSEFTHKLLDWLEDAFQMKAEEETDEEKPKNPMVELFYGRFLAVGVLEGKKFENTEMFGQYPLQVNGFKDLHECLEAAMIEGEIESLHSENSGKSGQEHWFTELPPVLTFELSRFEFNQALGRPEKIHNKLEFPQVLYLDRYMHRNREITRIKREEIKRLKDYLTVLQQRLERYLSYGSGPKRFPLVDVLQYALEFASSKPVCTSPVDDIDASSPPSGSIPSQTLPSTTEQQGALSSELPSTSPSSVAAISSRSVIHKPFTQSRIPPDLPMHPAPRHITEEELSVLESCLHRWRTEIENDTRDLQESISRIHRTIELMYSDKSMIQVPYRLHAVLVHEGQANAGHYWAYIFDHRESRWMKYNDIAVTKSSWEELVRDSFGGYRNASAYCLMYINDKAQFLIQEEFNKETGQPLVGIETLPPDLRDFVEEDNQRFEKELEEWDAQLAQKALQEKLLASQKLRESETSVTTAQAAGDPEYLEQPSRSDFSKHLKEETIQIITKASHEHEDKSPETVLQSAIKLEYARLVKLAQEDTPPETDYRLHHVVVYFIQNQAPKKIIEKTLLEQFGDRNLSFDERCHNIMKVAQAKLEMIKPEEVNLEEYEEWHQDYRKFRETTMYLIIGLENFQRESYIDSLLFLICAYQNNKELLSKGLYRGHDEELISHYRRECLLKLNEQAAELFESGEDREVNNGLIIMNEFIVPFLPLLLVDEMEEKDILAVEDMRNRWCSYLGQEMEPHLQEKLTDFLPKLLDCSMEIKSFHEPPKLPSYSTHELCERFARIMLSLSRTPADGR
Outline: as §1

USP28 = target: T3, USP28 (UniProt Q96RU2)
T3 sequence (whole entry): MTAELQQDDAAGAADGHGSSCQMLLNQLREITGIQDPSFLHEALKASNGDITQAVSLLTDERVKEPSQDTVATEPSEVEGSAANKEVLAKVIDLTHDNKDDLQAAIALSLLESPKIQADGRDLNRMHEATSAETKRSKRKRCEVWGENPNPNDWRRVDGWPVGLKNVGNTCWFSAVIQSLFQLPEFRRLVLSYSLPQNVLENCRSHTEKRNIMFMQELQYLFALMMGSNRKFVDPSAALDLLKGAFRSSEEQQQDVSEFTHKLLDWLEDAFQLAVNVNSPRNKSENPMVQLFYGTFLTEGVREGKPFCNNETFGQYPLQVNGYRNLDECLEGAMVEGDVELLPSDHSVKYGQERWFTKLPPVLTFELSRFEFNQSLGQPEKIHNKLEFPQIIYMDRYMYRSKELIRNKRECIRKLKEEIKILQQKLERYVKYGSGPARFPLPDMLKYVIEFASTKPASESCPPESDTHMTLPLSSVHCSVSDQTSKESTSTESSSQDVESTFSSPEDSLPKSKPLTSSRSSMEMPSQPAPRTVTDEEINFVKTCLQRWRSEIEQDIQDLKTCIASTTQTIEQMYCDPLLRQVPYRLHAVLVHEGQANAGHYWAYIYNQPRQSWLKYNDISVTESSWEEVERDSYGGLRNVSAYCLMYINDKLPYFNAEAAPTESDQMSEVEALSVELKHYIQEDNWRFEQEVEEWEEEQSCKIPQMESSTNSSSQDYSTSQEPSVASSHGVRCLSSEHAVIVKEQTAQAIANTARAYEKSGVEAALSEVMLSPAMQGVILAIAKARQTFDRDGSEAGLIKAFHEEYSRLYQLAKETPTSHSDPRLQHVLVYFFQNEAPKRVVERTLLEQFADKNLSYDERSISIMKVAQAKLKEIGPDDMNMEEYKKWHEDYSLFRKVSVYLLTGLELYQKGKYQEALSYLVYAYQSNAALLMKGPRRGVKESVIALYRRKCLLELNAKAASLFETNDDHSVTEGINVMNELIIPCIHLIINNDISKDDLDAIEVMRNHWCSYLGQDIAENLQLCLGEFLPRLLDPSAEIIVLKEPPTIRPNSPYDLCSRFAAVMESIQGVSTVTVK
Outline: as §1

Measured: log2 ratio of Biotin-Ahx-Ub-VS probe labelling

USP24, sequence (Q9UPU5 whole entry): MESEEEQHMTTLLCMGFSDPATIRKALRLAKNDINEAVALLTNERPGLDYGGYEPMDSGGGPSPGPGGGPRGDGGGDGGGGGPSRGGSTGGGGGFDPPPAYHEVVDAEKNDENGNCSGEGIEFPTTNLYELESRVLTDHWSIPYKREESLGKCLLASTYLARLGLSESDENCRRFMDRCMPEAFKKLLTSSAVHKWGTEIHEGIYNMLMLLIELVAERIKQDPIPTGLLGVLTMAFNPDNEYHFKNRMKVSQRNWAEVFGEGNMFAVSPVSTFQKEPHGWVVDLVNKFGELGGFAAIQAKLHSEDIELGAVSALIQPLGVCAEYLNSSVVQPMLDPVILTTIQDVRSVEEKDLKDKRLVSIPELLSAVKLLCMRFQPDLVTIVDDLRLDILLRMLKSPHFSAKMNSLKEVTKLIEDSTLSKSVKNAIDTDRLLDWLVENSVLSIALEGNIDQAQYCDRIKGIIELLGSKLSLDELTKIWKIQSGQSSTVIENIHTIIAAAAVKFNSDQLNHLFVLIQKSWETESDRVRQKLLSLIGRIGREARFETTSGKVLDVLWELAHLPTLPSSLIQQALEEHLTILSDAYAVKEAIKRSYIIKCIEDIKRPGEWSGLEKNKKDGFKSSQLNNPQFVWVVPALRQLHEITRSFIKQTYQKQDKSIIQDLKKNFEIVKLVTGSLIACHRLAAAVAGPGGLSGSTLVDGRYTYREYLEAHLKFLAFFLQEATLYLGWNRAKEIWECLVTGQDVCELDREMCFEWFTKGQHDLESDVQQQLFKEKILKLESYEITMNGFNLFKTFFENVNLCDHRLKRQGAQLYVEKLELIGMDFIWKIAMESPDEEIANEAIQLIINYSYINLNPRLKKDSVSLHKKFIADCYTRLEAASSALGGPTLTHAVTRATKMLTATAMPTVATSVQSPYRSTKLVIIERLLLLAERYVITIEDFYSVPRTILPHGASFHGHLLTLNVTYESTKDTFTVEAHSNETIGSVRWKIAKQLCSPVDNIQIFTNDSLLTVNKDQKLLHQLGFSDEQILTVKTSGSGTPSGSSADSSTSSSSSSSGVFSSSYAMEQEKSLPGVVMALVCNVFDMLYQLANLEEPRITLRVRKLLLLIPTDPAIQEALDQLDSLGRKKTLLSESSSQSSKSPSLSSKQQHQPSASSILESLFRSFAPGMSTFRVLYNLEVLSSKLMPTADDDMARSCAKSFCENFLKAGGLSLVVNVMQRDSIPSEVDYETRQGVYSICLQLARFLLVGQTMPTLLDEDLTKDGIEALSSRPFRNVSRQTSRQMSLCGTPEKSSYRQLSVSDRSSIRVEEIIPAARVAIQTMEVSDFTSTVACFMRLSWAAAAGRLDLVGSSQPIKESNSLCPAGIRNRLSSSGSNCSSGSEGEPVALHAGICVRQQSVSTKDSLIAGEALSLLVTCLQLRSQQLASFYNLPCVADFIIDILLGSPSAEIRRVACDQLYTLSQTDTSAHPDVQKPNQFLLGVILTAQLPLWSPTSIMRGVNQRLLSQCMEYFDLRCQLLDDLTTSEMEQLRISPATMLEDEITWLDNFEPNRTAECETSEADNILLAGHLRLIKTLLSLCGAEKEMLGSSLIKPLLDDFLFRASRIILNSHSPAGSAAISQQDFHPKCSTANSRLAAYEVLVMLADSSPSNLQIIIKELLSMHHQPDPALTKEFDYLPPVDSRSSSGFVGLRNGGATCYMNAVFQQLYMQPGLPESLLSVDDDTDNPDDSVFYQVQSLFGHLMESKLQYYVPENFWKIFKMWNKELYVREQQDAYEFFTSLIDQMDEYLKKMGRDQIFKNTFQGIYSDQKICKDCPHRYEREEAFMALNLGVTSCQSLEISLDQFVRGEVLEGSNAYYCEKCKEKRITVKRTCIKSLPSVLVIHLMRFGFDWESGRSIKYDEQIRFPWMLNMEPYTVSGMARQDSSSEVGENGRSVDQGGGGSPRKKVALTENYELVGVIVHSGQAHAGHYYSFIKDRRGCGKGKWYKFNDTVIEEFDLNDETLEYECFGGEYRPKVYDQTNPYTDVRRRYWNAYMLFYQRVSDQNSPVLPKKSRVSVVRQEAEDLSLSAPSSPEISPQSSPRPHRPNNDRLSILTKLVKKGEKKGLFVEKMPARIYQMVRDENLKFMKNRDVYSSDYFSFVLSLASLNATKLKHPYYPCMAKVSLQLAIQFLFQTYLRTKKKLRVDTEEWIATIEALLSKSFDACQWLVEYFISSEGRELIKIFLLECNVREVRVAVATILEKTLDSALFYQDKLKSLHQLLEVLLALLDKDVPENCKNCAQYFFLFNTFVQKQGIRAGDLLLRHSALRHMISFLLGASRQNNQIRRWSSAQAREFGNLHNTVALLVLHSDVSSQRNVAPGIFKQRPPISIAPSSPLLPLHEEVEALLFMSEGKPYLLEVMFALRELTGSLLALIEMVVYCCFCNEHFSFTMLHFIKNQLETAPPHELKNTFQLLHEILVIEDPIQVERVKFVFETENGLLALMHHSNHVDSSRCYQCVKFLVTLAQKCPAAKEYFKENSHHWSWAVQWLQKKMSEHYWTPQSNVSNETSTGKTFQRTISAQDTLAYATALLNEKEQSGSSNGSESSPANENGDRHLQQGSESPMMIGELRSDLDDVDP

O=C(CCl)N1CCOC2(CCC2)C1
inactive: USP19 0.0251 | USP24 -0.0132 | USP25 -0.216 | USP28 -0.0963
